These results are taken from PubChem BioAssay (NCATS).

Experiment [1] addresses Mitogen-activated protein kinase 10 (Mus musculus) (UniProt Q61831). In words: JNK3 AlphaScreen Assay (AID 530; active = well fitted curve in either direction with a large enough effect, not every such curve was filed as active;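 also: kinase came from lysate of stimulated human HepG2 cells; signal reports phosphorylation of biotinylated GST-cJun 1-79 at Ser73 with 10 µM ATP; % is scaled to controls: 0 for no effect and ±100 for the full control effect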). Summed up: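 Biotinylated GST-cJun(1-79) served as substrate for JNK3 in HepG2 lysates stimulated with IL-1beta and TNF-alpha. ATP was 10 uM final, pH 7.6. Ser73 phosphorylation was quantified by AlphaScreen (680 nm excitation).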
For experiment [2], the target named is 3',5'-cyclic-AMP phosphodiesterase 4B (Homo sapiens) (UniProt Q07343). Description: qHTS Assay for Inhibitors of PDE-IV (AID 607; active = well fitted activation curve with a large enough effect in the main read-out, with a control signal flat, not every such curve was filed as active; also: % of control where 0% means no effect). Summed up: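 HEK293 ACTOne cells with CNG channel (1000/well), endogenous PDE4; membrane potential dye, compounds up to 22.9 uM final. Fluorescence Ex 535/Em 590; RO 20-1724 (100 uM final) as reference.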
Experiment [3] in a line: Cell Viability - N2a (AID 540).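 Also: plate controls were DMSO alone for no effect and tamoxifen control for full effect; nearly all actives have a fitted effect of over 45% in size.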 Summed up: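 N2a mouse neuroblastoma, 1500 cells/well, 5 hr settle; compound 40 hr, 37 °C; CellTiter-Glo 20 min RT; luminescence; Hill-fit AC50.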
The nature of experiment [4]: Cell Viability - NIH 3T3 (AID 541).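 Also: cells exposed to compound for 40 hours; plate controls were DMSO alone for no effect and tamoxifen positive control for full effect; nearly all actives have a fitted effect of over 25% in size.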 The conditions noted are these: NIH 3T3 cell viability, qHTS; at 92.2 µM (top of the series). The gist of the method: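 qHTS format; 40 hr compound exposure, 37 °C; CellTiter-Glo luminescence (cellular ATP) read-out after 20 min at RT. Decrease in ATP = cytotoxicity; AC50 from standard Hill fit.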
Experiment [5] can be described thus: Cell Viability - HUV-EC-C (AID 542).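 Also: cells exposed to compound for 40 hours; % is scaled to controls: 0 for no effect and ±100 for the full control effect; nearly all actives have a fitted effect of over 35% in size.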 Summed up:
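Luminescent ATP read-out (CellTiter-Glo, 20 min room temperature) after 40 hr compound treatment of HUV-EC-C cells at 37 °C. Concentration-response data fitted with the standard Hill equation to give AC50; tamoxifen and doxorubicin served as positive controls.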

Experiment [6] can be described thus: Cell Viability - H-4-II-E (AID 543).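 Also: cells exposed to compound for 40 hours; nearly all actives have a fitted effect of over 35% in size.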 Also: potency is read from the fitted curve at half-maximal effect. The gist of the method: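 qHTS, rat hepatoma H-4-II-E, 1500 cells/well; 40 hr compound exposure, 37 °C; CellTiter-Glo ATP luminescence after 20 min RT; AC50 by standard Hill fit.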
The nature of experiment [7]: Cell Viability - SH-SY5Y (AID 544).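 Also: cells exposed to compound for 40 hours; nearly all actives have a fitted effect of over 55% in size.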 Also: potency is read from the fitted curve at half-maximal effect. Summed up: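 SH-SY5Y, 1500 cells/well, 5 hr pre-incubation 37 °C; cpd 40 hr 37 °C; CellTiter-Glo 20 min RT; luminescence (ATP) read. qHTS concentration-response, Hill fit → AC50. Tamoxifen, doxorubicin as positive controls.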
Experiment [8] in a line: Cell Viability - Renal Proximal Tubule (AID 545).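 Also: cells exposed to compound for 40 hours; nearly all actives have a fitted effect of over 40% in size.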 The gist of the method: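 Cytotoxicity is scored as a concentration-dependent drop in cellular ATP in primary rat renal proximal tubule cells exposed for 40 hr. AC50 derives from Hill modelling.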
Experiment [9] is described as follows: Cell Viability - Mesenchymal (AID 546).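 Also: cells exposed to compound for 40 hours before reading.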 The gist of the method:
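In this qHTS cytotoxicity format, glomerulus-derived human mesenchymal kidney cells received compound for 40 hr, then luciferase-based ATP quantitation. Concentration-response data were fitted with the Hill equation.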

Experiment [10] in a line: Cellular Toxicity (caspase-3) HepG2 (AID 654).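 Also: cells exposed to compound for 16 hours before reading; 0% = DMSO alone and 100% = caspase signal from 100 µM tamoxifen.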 Summed up: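 Luminescent Caspase-Glo 3/7 readout after 16 hr compound exposure of human hepatocellular carcinoma HepG2 cells at 37 °C; qHTS concentration-response, normalized DMSO = 0%, 100 uM tamoxifen = 100%; AC50 by standard Hill equation.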
Experiment [11] can be described thus: Cellular Toxicity (caspase-3) Jurkat (AID 655).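 Also: cells exposed to compound for 16 h at 37 °C before reading.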 The conditions noted are these: Jurkat caspase-3 activation, luminescence, DMSO = 0%, tamoxifen = 100%; at 92.2 µM (top of the series). The gist of the method: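 Caspase 3/7 activation is scored as increased luminescence in Jurkat cells cultured with compound for 16 hours in complete medium. AC50 values come from Hill fits of qHTS concentration-response data normalized to DMSO and 100 uM tamoxifen controls.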

Experiment [12] in a line: Cellular Toxicity (caspase-3) HUV-EC-C (AID 656). The gist of the method: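 Read-out: luminescence proportional to caspase 3/7 activity, measured 20 min after adding Caspase-Glo 3/7 reagent. Cells (HUV-EC-C) had received compound for 16 hr at 37°C. Increases relative to DMSO and 100 uM tamoxifen gave concentration-response AC50 values.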
Experiment [13] is described as follows: Cellular Toxicity (caspase-3) SHSY5Y (AID 657).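 Also: cells exposed to compound for 16 hours at 37 °C.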 The gist of the method:
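Cells plated and incubated 5 h at 37 °C, dosed over a concentration range, incubated 16 h, then given Caspase-Glo 3/7 reagent for 1 h at room temperature before luminescence reading. Staurosporine (10 uM) defined full stimulation.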

The nature of experiment [14]: Cellular Toxicity (caspase-3) BJ (AID 658).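 Also: 0% = DMSO basal and 100% = 10 µM staurosporine.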 Summed up:
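Plated BJ cells (1000/well) rested 5 hr, received compound for 16 hr at 37 °C, then Caspase-Glo 3/7 reagent for 1 hr at room temperature before luminescence reading.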

The nature of experiment [15]: Cellular Toxicity (caspase-3) MRC-5 (AID 659).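 Also: 0% = DMSO basal and 100% = 10 µM staurosporine.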 Summed up:
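Apoptosis readout in MRC-5 cells: luciferase light generated after caspase 3/7 cleaves a peptide-aminoluciferin substrate, measured post 16 hr compound incubation at 37 °C.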

Experiment [16] can be described thus: Cellular Toxicity (caspase-3) Mesangial (AID 660).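 Also: cells exposed to compound for 16 h before the caspase read.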 Summed up: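 Luminescent Caspase-Glo 3/7 readout (aminoluciferin substrate cleavage, 20 min RT) after 16 h compound exposure at 37 °C of normal human mesangial cells. Signal increase normalized between DMSO basal and 100 uM tamoxifen; Hill-equation AC50.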
Experiment [17] can be described thus: Cellular Toxicity (caspase-3) SK-N-SH (AID 661).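 Also: 0% = DMSO basal and 100% = 10 µM staurosporine.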 The gist of the method:
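Luminescent Caspase-Glo 3/7 read-out after 16 hr compound exposure of SK-N-SH neuroblastoma cells at 37 °C. Signal increase normalized to DMSO (basal) and 10 uM staurosporine (100%); AC50 from Hill equation fits of qHTS concentration-response data.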

Experiment [18] can be described thus: Cellular Toxicity (caspase-3) H-4-II-E (AID 663).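 Also: cells exposed to compound for 16 hr before readout.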 Summed up: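 Caspase 3/7 activation measured in H-4-II-E cells in complete culture medium after 16 hr treatment at 37 °C, using luciferase-coupled substrate readout; AC50 values come from Hill-equation fits of normalized concentration-response data.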
Experiment [19] can be described thus: Cellular Toxicity (caspase-3) Hek293 (AID 664).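 Also: cells exposed to compound for 16 h at 37 °C before readout.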 The gist of the method:
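Luminescent Caspase-Glo 3/7 readout (aminoluciferin release) in HEK293 cells after 16 h compound treatment, 37 °C. Normalization: DMSO = basal, 100 uM tamoxifen = 100% stimulation. Concentration-response fitted with standard Hill equation for AC50.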

The target in experiment [20] is Glucocorticoid receptor (Homo sapiens) (UniProt P04150). In words: GR-EFC Redistribution (AID 451; calls by dose curve; also: potency is read from the fitted curve at half-maximal effect). The conditions noted are these: CHO-K1 GR-EFC translocation, beta-gal luminescence, 2 h. The gist of the method: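 CHO-K1 cells stably expressing nuclear-localized β-gal enzyme acceptor and GR fused C-terminally to the enzyme donor fragment; ligand-driven nuclear translocation restores β-gal by complementation. Compounds titrated up to 46 uM final, 2 h at 37 °C; luminescence read.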

Where “and” joins values, the source holds several entries; their conditions need not be identical. Identical values can stand only once. A number with no mark means an inactive call. Inconclusive results are not listed. Calls of active or inactive are those of the source. Unless noted, calls follow the shape of the dose curve; as a rule, active = well fitted curve in the direction sought with a large enough effect; inconclusive = small, poorly fitted or top-dose-only effect, or another doubt; inactive = no such curve, though single readings can be large; an effect the other way counts as inactive or inconclusive.

Sequence of Glucocorticoid receptor (Homo sapiens) (P04150 whole entry, looked up, the tested form may be a part): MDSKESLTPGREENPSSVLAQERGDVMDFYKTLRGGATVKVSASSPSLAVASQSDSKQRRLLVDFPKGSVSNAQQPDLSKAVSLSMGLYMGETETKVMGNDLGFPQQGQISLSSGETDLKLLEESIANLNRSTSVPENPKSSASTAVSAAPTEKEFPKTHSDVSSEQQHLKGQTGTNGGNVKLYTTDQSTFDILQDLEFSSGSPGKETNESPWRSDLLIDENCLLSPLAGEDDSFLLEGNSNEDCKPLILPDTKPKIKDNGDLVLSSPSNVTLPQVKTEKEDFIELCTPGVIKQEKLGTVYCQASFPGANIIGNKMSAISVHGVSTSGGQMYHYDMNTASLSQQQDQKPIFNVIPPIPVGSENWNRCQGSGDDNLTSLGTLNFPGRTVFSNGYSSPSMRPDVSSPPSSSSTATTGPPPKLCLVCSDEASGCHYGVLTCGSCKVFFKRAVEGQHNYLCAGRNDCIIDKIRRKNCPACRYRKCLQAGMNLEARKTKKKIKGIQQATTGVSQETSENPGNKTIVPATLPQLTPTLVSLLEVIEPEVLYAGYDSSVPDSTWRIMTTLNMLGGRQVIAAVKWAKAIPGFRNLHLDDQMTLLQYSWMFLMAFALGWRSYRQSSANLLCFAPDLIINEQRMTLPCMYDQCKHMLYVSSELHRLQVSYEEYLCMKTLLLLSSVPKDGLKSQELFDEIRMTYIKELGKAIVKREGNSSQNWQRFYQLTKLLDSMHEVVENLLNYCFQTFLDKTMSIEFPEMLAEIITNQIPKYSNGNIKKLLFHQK
Sequence of 3',5'-cyclic-AMP phosphodiesterase 4B (Homo sapiens) (Q07343 whole entry, looked up): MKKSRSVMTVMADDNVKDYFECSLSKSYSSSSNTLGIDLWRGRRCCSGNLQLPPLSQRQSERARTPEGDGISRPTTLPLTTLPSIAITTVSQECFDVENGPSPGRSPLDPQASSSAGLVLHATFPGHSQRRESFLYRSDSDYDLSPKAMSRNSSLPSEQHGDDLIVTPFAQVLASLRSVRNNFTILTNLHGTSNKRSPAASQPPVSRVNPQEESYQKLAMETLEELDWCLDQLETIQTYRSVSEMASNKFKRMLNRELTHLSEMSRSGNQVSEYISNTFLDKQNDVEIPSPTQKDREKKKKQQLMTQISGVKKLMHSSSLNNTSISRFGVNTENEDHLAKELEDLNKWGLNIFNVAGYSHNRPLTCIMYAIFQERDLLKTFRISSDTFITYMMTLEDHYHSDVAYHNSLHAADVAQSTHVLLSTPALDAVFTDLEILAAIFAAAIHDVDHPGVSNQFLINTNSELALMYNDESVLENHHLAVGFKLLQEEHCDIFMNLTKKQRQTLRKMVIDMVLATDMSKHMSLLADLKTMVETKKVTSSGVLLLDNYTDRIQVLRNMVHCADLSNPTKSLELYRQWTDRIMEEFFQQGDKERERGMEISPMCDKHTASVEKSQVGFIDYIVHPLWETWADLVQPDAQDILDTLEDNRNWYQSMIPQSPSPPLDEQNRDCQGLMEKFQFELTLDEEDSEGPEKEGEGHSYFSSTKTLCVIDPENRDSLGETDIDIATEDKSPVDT

For `Clc1cccc(SC2CCNCC2)n1`, the result in experiment [1] was inactive.
Turning to `CCCCC/C=C\C/C=C\C/C=C\C/C=C\CCCC(=O)NCC(=O)O`, the result in experiment [1] and in experiment [2] was inactive.
Consider `COP(=S)(OC)Oc1ccc(SC)c(C)c1`, for which the compound was classed as inactive in experiment [3], in experiment [8], in experiment [9], in experiment [10], in experiment [13] and in experiment [14]. Also, the outcome in experiment [15], in experiment [16], in experiment [17], in experiment [18] and in [19] was inactive. In addition, the activity change, negative = cytotoxicity in experiment [4] was -11.1%. The Potency entry in [5], in experiment [6], in experiment [7] and in experiment [12] was “inactive” each time. Also, the caspase-3 activation in experiment [11] was 0.672%.
On to `Cc1ncsc1CCCl`, for which the Potency in experiment [20] was more than 46 µM. Further, the compound was called inactive in experiment [1].
Turning to `O=C(CCCN1CCC2(CC1)C(=O)NCN2c1ccccc1)c1ccc(F)cc1`, the Potency in [20] is > 46 µM and > 20.6 µM. The result in [1] and in experiment [2] was inactive.
In the case of `CCC(C)(C)c1ccc(O)cc1`, the result in experiment [1], in experiment [3], in experiment [8], in [9], in experiment [10] and in [13] was inactive. Further, the result in experiment [14], in experiment [15], in [16], in experiment [17], in [18] and in experiment [19] was inactive. The activity change, negative = cytotoxicity in experiment [4] is -23.4%. Also, the Potency entry in experiment [5], in [6], in experiment [7] and in [12] was “inactive” each time. In [11], the caspase-3 activation is -1.04%.
Take `O=c1oc2ccccc2c(O)c1Cc1c(O)c2ccccc2oc1=O`: in [2], the result was inactive.
`O=c1[nH]oc2c1CCNC2`: the Potency in experiment [20] is > 46 µM and > 20.6 µM. In addition, the compound was called inactive in experiment [1] and in experiment [2].
For the compound `C[C@]12CCC(=O)C=C1CC[C@@H]1[C@@H]2CC[C@@]2(C)[C@H]1CC[C@]2(C)O`, the compound was called inactive in experiment [1], in experiment [9], in experiment [10], in [13], in experiment [14] and in [15]. Moreover, the call in experiment [16], in experiment [17], in [18] and in experiment [19] was inactive. The activity change, negative = cytotoxicity in experiment [4] was -123% (active). Besides, the Potency entry in experiment [5] and in [12] was “inactive” each time. Also, the caspase-3 activation in [11] is 22.4%.
Turning to `C[C@]12CCC(=O)C=C1CC[C@@H]1[C@@H]2CC[C@]2(C)C(=O)CC[C@@H]12`, the compound was classed as inactive in experiment [1], in experiment [3], in experiment [8], in experiment [9], in experiment [10] and in [13]. For the same compound, the outcome in experiment [14], in [15], in experiment [16], in experiment [17], in [18] and in experiment [19] was inactive. The activity change, negative = cytotoxicity in experiment [4] was -137% (active) and -117% (active). Moreover, the Potency result in [5], in [7] and in [12] was “inactive” each time. In experiment [6], the Potency is 25.1 µM (active). In [11], the caspase-3 activation was 7.89% and 0.322%.
Take `Oc1ccc(Cl)cc1`: the compound was classed as inactive in [1], in [3], in experiment [8], in [9], in [10] and in experiment [13]. The outcome in experiment [14], in [15], in [16], in experiment [17], in experiment [18] and in experiment [19] was inactive. Moreover, the activity change, negative = cytotoxicity in experiment [4] was 5.07%. In addition, the Potency entry in experiment [5], in [6], in [7] and in experiment [12] was “inactive” in each case. Besides, the caspase-3 activation in experiment [11] is -0.847%.
Take `O=C(O)CCCc1ccc(N(CCCl)CCCl)cc1`: the compound was called inactive in [1], in [3], in experiment [8], in experiment [9], in experiment [2] and in experiment [14]. The call in [15], in [16], in [18] and in experiment [19] was inactive. The Potency entry in experiment [5] and in [12] was “inactive” each time. The Potency in experiment [7] is 3.16 µM (active). Besides, the caspase-3 activation in experiment [11] is 96.5% (active).
Consider `COc1ccc2c(c1)C13CCCC[C@@H]1C(C2)N(C)CC3` (stereo not given in full), for which, in [20], the Potency is more than 20.6 µM. Moreover, the call in experiment [1] and in experiment [2] was inactive.
As to `CN1C[C@H](C(=O)N[C@]2(C)O[C@@]3(O)[C@@H]4CCCN4C(=O)[C@H](Cc4ccccc4)N3C2=O)C=C2c3cccc4[nH]cc(c34)C[C@H]21`, the compound was classed as inactive in experiment [1], in [3], in [8], in experiment [10], in experiment [13] and in [14]. The outcome in experiment [15], in experiment [16], in experiment [17], in experiment [18] and in experiment [19] was inactive. Further, the Potency result in [5] and in [12] was “inactive” each time.
With `C=CCN1C[C@H](C)N([C@H](c2ccc(C(=O)N(CC)CC)cc2)c2cccc(OC)c2)C[C@H]1C`, in experiment [20], the Potency was more than 46 µM. Further, the call in experiment [1] and in experiment [2] was inactive.
As for `CC(C)NC(C)C`, the outcome in experiment [1], in experiment [3], in [8], in experiment [9], in experiment [10] and in experiment [13] was inactive. The compound was called inactive in [14], in [15], in experiment [16], in [17], in experiment [18] and in [19]. In experiment [4], the activity change, negative = cytotoxicity is -15.2%. For the same compound, the Potency entry in experiment [5], in experiment [6], in [7] and in experiment [12] was “inactive” in each case. Also, the caspase-3 activation in [11] is 0.66%.
Take `CCC1(CC)C(=O)C=CNC1=O`: the Potency in experiment [20] is more than 20.6 µM. The result in experiment [1] and in experiment [2] was inactive.
Regarding `CC(C)c1cccc(C(C)C)c1O`, the call in experiment [1], in [3], in [8], in [9], in experiment [2] and in experiment [10] was inactive. Besides, the compound was called inactive in experiment [13], in [14], in experiment [15], in experiment [16], in experiment [17] and in experiment [18]. In addition, the call in experiment [19] was inactive. Moreover, the activity change, negative = cytotoxicity in [4] was 4.32%. Besides, the Potency result in experiment [5], in experiment [6], in [7] and in experiment [12] was “inactive” throughout. Also, the caspase-3 activation in [11] was 0.709%.
